Screening results: PubChem, National Center for Advancing Translational Sciences (NCATS)
Shown are actives, neighbours in structure and some others; about 19% of the full set was active somewhere.
TDP1 cell noCPT: qHTS for Inhibitors of human tyrosyl-DNA phosphodiesterase 1 (TDP1): qHTS in cells in absence of CPT; DT40 Tdp1-/- hTDP1 cells, no CPT, ATP luminescence, 48 h; Potency, µM (series often up to 46.2 µM), for the others: top-dose activity change, negative = growth inhibition, actives largely listed as inhibitors; actives 15% (n = 420,000); note: potency is the fitted concentration of half-maximal effect; nearly all actives have a fitted effect of over 55% in size
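Stably hTDP1-transfected Tdp1-null chicken DT40 cells were treated with library compounds minus camptothecin and grown for at least 48 hr at 37 °C, after which cellular ATP was quantified by luminescence.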
IL-1B inflam inh: blocks inflammasome-driven IL-1 beta release. actives 4.7% (n = 360,000). THP-1 LPS/ATP IL-1B secretion, AlphaLISA, 16 h; hits give low values. activity change, % at 57.5 µM; in the data active = activity change below about -50%; inconclusive = mostly about -30% to -49%
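Secreted IL-1B measured by AlphaLISA bead assay after 16 h compound exposure of THP-1 cells; compounds (final up to 57.5 uM) added 1 h before LPS (250 ng/mL) and ATP (1.25 mM) stimulation; lower signal means less secretion.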
uPA generation: blocks generation of uPA at the cell surface | cell surface uPA generation assay, qHTS | Potency, µM (top dose mostly 38.3 µM), for inactives: at the top dose activity change, negative = inhibition, hits mostly inhibitors | AID 540303 | actives 0.31% (n = 330,000); active = well fitted inhibition curve with a large enough effect; inconclusive = small, poorly fitted or top-dose-only effect; inactive = no such curve, though single readings can be large or run the other way; tested in mouse RAW 264.7 cells; note: potency is the fitted concentration of half-maximal effect; nearly all actives have a fitted effect of over 55% in size
HT1080 IDH1KD tx: HT-1080 IDH1 knockdown cell toxicity (counter line); HT-1080 IDH1 knockdown viability, ATP luminescence, 48 h; Potency, µM (highest dose often 46.1 µM), for inactives: top-dose activity, negative = toxicity, most hits filed as cytotoxic; actives 2% (n = 360,000);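 note: potency is the fitted concentration of half-maximal effect; 0% = DMSO wells and -100% = cell-free medium wells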
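% activity derives from luminescence (CellTiter-Glo), normalised to DMSO and no-cell wells. HT-1080-IDH1KD cells, 750/well, had 48 h compound exposure at 37 °C.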
HT1080NT lethal: kills 2HG-producing HT-1080-NT fibrosarcoma cells; actives 1.6% (n = 360,000); HT-1080-NT fibrosarcoma viability, CellTiter-Glo ATP luminescence, 48 h; Potency, µM (highest dose often 46.1 µM), for inactives: at the highest dose activity, negative = less viability, most hits filed as cytotoxic; AID 686970;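 note: NT is the 2HG producing partner of a matched IDH1 knockdown line; potency is the fitted concentration of half-maximal effect; 0% = DMSO-treated cells and -100% = media-only wells without cells; nearly all actives have a fitted effect of over 55% in size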
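Toxicity toward the 2HG-producing NT line was scored as %Activity, normalised to DMSO and no-cell wells, from CellTiter-Glo luminescence after 48 hours' treatment.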
DT40 TDP1 CPT: growth inhibition of DT40 Tdp1-/-;hTDP1 cells with camptothecin (screen for TDP1 inhibitors). AID 686979. chicken DT40 Tdp1-/-;hTDP1 cells + 20 nM CPT, ATP luminescence, 48 h. Potency, µM (highest dose often 46.2 µM), without a hit: at the top dose activity change, negative = growth inhibition, hits mostly inhibitors. actives 12% (n = 420,000); note: potency is the fitted concentration of half-maximal effect; nearly all actives have a fitted effect of over 55% in size
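Chicken DT40 Tdp1-/- cells stably complemented with human TDP1 were seeded at 400 cells/well in medium containing 20 nM camptothecin, exposed to pin-transferred compounds, and grown at 37 °C for at least 48 hr. Viability was read as ATP luminescence.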
* hit, by the source's call; [ ] = another dose, or the depositor's remark. Unless noted, calls come from the whole dose curve; as a rule, active = well fitted curve in the direction sought with a large enough effect; inconclusive = small, poorly fitted or top-dose-only effect, or another doubt; inactive = no such curve, though single readings can be large; an effect the other way counts as inactive or inconclusive. Unless noted, % is set by controls: 0 for no effect and ±100 for the full control effect.

How did O=S(=O)(c1ccc(NC(=S)Nc2ccccc2)cc1)N1CCOCC1 do in these assays?
TDP1 cell noCPT: -27%; IL-1B inflam inh: 41; uPA generation: 2%; HT1080 IDH1KD tx: 18%; HT1080NT lethal: 16%; DT40 TDP1 CPT: -9%

Results for Cc1sc2ncnc(Nc3ccc(N4CCOCC4)cc3)c2c1-c1ccccc1 ?
TDP1 cell noCPT: inconclusive; IL-1B inflam inh: -6; uPA generation: 5%; HT1080 IDH1KD tx: -3%; HT1080NT lethal: 2%; DT40 TDP1 CPT: 16µM*

What do the screens show for `CC(C)(C)c1ccc2c(c1)OC(C(=O)N/N=C\c1ccncc1)CO2` (stereo not given)?
TDP1 cell noCPT: inconclusive; uPA generation: 2%; HT1080 IDH1KD tx: -25%; HT1080NT lethal: -7%; DT40 TDP1 CPT: inconclusive

How did CCc1nc2c(OCc3cccc(OC)c3)cccn2c1N(C)C(=O)c1ccccc1F do in these assays?
TDP1 cell noCPT: inconclusive; IL-1B inflam inh: -14; HT1080 IDH1KD tx: -18%; HT1080NT lethal: -8%; DT40 TDP1 CPT: inconclusive

What do the screens show for `CC(O)(COc1ccccc1)c1ccc2c(c1)CN(Cc1ccccn1)CCO2` (stereo not given)?
TDP1 cell noCPT: -20%; DT40 TDP1 CPT: -1%[9.04 µM]

What do the screens show for `CCCCCCCCN1C(=O)[C@H](CC(=O)N2CCN(C(=O)c3ccco3)CC2)C[C@@]2(C(=O)OC)CCCCC=C12`?
TDP1 cell noCPT: 23µM*; IL-1B inflam inh: -25; HT1080 IDH1KD tx: inconclusive; HT1080NT lethal: inconclusive; DT40 TDP1 CPT: inconclusive

Results for COc1ccc(OC)c(Nc2cc(-c3ccccc3)nc(N)n2)c1 ?
TDP1 cell noCPT: 0.73µM*; IL-1B inflam inh: -25; uPA generation: -16%; HT1080 IDH1KD tx: 1.5µM*; HT1080NT lethal: 1.5µM*; DT40 TDP1 CPT: 0.65µM*

What do the screens show for `COc1ccc(NS(=O)(=O)c2ccc(NC(=O)C3CC3)cc2)cc1`?
TDP1 cell noCPT: 9.2µM*; IL-1B inflam inh: 4; uPA generation: -25%; HT1080 IDH1KD tx: 2%; HT1080NT lethal: -1%; DT40 TDP1 CPT: 8.2µM*

Results for CCOCCCNCC(=O)NC1(C)C2CCC(C2)C1(C)C (stereo not given) ?
TDP1 cell noCPT: -14%; IL-1B inflam inh: -20; uPA generation: 0%; HT1080 IDH1KD tx: -7%; HT1080NT lethal: -1%; DT40 TDP1 CPT: inconclusive

Results for CCOc1cc(CNC(=O)c2ccc3c(c2)NC(=O)C2CCCCN32)cc(OCC)c1OCC (stereo not given) ?
TDP1 cell noCPT: inconclusive; DT40 TDP1 CPT: 18µM*

What do the screens show for `CC(Oc1ccccc1)C(=O)NC1CCCCCCC1` (stereo not given)?
TDP1 cell noCPT: -10%; IL-1B inflam inh: -15; uPA generation: 4%; HT1080 IDH1KD tx: -1%; HT1080NT lethal: 9%; DT40 TDP1 CPT: -23%

How did Cc1cc(NC(=O)c2cc(Cl)ccc2Cl)ccc1-c1cc2ccccc2oc1=O do in these assays?
TDP1 cell noCPT: inconclusive; DT40 TDP1 CPT: -20%

Results for COC(=O)[C@]12CCCCC=C1N(CCC1=CCCCC1)C(=O)[C@H](CC(=O)N1CCN(C(=O)C3CC3)CC1)C2 ?
TDP1 cell noCPT: 16µM*; IL-1B inflam inh: -4; HT1080 IDH1KD tx: -5%; HT1080NT lethal: 6%; DT40 TDP1 CPT: inconclusive

How did C1=Cc2ccccc2/C1=C/c1ccc2c(c1)OCO2 do in these assays?
TDP1 cell noCPT: -21%; DT40 TDP1 CPT: -13%

How did CCOC(=O)C1=C(C)n2c(s/c(=C/c3cccc([N+](=O)[O-])c3)c2=O)=NC1c1ccc(O)c(OC)c1 (stereo not given) do in these assays?
TDP1 cell noCPT: 16µM*; IL-1B inflam inh: -78*; HT1080 IDH1KD tx: inconclusive; HT1080NT lethal: -15%; DT40 TDP1 CPT: 16µM*

How did CCOC(=O)C1=CCCN(S(=O)(=O)c2ccc(C)cc2)C1 do in these assays?
TDP1 cell noCPT: 21µM*; IL-1B inflam inh: 28; HT1080 IDH1KD tx: 10%; HT1080NT lethal: -1%; DT40 TDP1 CPT: inconclusive

How did CC1(C(=O)NCc2ccco2)Cc2c(-c3cccc(C(N)=O)c3)ccnc2O1 (stereo not given) do in these assays?
TDP1 cell noCPT: 5.8µM*; IL-1B inflam inh: -57*; HT1080 IDH1KD tx: inconclusive; HT1080NT lethal: inconclusive; DT40 TDP1 CPT: 4.1µM*

How did CCCCCCCCCCCCCCC(F)C(=O)O (stereo not given) do in these assays?
TDP1 cell noCPT: 9%[4.12 µM]; DT40 TDP1 CPT: 4%[4.12 µM]

What do the screens show for `COc1ccc(-c2nn3c(C4CCCCC4)nnc3s2)cc1OC`?
TDP1 cell noCPT: inconclusive; IL-1B inflam inh: -13; uPA generation: -6%; HT1080 IDH1KD tx: -17%; HT1080NT lethal: -3%; DT40 TDP1 CPT: 15µM*

What do the screens show for `Cc1cccc(N=C2NC(=O)/C(=C/c3cccnc3)S2)c1C`?
TDP1 cell noCPT: -27%; IL-1B inflam inh: -7; uPA generation: 1%; HT1080 IDH1KD tx: -10%; HT1080NT lethal: 2%; DT40 TDP1 CPT: inconclusive

Results for COc1ccc(-c2nc3scc(CCNS(=O)(=O)c4ccc(F)cc4F)n3n2)cc1OC ?
TDP1 cell noCPT: 18µM*; DT40 TDP1 CPT: inconclusive

How did CCn1nnc2cc(C(=O)Nc3cc(OC)cc(OC)c3)ccc21 do in these assays?
TDP1 cell noCPT: -23%; IL-1B inflam inh: -20; uPA generation: -10%; HT1080 IDH1KD tx: 8%; HT1080NT lethal: 4%; DT40 TDP1 CPT: -2%

How did COc1ccccc1C1CCN(c2ccc(CO)cc2[N+](=O)[O-])CC1 do in these assays?
TDP1 cell noCPT: 16µM*; IL-1B inflam inh: -18; uPA generation: 1%; HT1080 IDH1KD tx: -27%; HT1080NT lethal: -25%; DT40 TDP1 CPT: inconclusive

Results for CC1(C)COC(Cn2c3ccccc3c3ccccc32)O1 (stereo not given) ?
TDP1 cell noCPT: inconclusive; IL-1B inflam inh: 48; uPA generation: -12%; HT1080 IDH1KD tx: 23µM*; HT1080NT lethal: -14%; DT40 TDP1 CPT: inconclusive

How did COc1ccc(CNC(=O)CN2C(=O)CSc3ccc(S(=O)(=O)N4CCCC4)cc32)cc1 do in these assays?
TDP1 cell noCPT: inconclusive; DT40 TDP1 CPT: -21%

What do the screens show for `COc1ccc(OC)c(NC(=O)N2CCC3(CC2)Oc2ccccc2C(=O)N3Cc2ccccc2F)c1`?
TDP1 cell noCPT: 15µM*; DT40 TDP1 CPT: inconclusive

What do the screens show for `Cc1ccc2nc(-c3ccco3)c(CC(C)(C)C)n2c1`?
TDP1 cell noCPT: 9.2µM*; IL-1B inflam inh: 12; HT1080 IDH1KD tx: 8%; HT1080NT lethal: -2%; DT40 TDP1 CPT: 10µM*
